These results are taken from PubChem BioAssay (NCATS).

Assay [1] in a line: S16 Schwann cell PMP22 intronic element beta-lactamase assay (AID 624044; calls by dose curve; note: nearly all actives have a fitted effect of over 15% in size; note: potency is the fitted concentration of half-maximal effect). The conditions noted are these: S16 rat Schwann cells, PMP22 element beta-lactamase FRET, 24 h; series mostly up to 38.3 µM. The procedure, abridged: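 Beta-lactamase reporter under a PMP22 intronic regulatory element in stable S16 rat Schwann cells; 24 h compound exposure. 460 nm blue signal normalized between DMSO (0%) and potassium clavulanate, with 535 nm FRET tracking viability; curves classed by r2 and response.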

The nature of assay [2]: Cytotoxicity counterscreen for NFkB agonists and antagonists (AID 624476).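 Note: cells exposed to compound for 48 hours; % is set by controls: 0 for no effect and ±100 for the full control effect.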 The conditions noted are these: NFkB reporter cell line viability counterscreen; series mostly up to 46.1 µM.
Assay [3] can be described thus: qHTS Assay for Identification of Small Molecule Antagonists for NFkB Signaling Pathway. (AID 624479; calls by dose curve;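 note: pathway stimulated with TNF alpha; % is set by controls: 0 for no effect and ±100 for the full control effect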). The conditions noted are these: NFkB pathway reporter cell assay, antagonist mode; series mostly up to 38.3 µM. A general note: In qHTS, concentration-response curves come from the screen itself.
The nature of assay [4]: Cell Proliferation Assay against the TMD8 Cell Line (AID 651645).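 Note: cells exposed to compound for 48 h before reading.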 The following applies: TMD8 DLBCL cell line proliferation/viability; at 46.1 µM (top of the series) unless noted. An outline of the steps: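 Viability by CellTiter-Glo after 48 h compound exposure of 500 log-phase TMD8 cells per well (RPMI, 5% FBS). Percent activity scaled between DMSO (100%) and 9.2 uM final bortezomib (0%).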

The nature of assay [5]: Cell Proliferation Assay against the HBL1 Cell Line (AID 651646).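 Note: cells exposed to compound for 48 h before reading.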 The conditions noted are these: HBL1 DLBCL cells; at 46.1 µM (top of the series) unless noted. An outline of the steps:
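HBL1, 500 cells/well, RPMI no phenol red + 5% FBS; cpd pinned, 48 h 37C/5% CO2; CellTiter-Glo, 15 min RT, luminescence. % activity: DMSO = 100%, bortezomib 9.2 uM final = 0%.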

Assay [6] is described as follows: Cell Proliferation Assay against the TMD8 Cell Line (Caspase readout at 16 hrs) (AID 651712).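 Note: 0% = DMSO and 100% = 9.2 µM bortezomib caspase activation.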 The conditions noted are these: TMD8 lymphoma cells, caspase activation luminescence; series mostly up to 46.1 µM. The text has this: One class of targeted therapeutics showing early clinical success in killing of ABC DLBCL lines are small molecule inhibitors of the Bruton tyrosine kinase (BTK) 11. Thus, we chose to investigate what additional compounds, if any, would synergize with the BTK inhibitor Ibrutinib (PCI-32765).
Prior to any combination assays, using an NCATS developed oncology compound library called the Mechanism of Interrogation Plate (MIPE), two well studied ABC DLBCL lines (TMD8 and HBL1) were screened using a cell viability assay (CellTiterGlo) and a 12-point titration series for each single agent. These initial experiments offered insight into the concentration range that offered the best coverage of activity and non-activity to assure relevant data is generated. In addition to the viability signature associated with this library, we examined the apoptotic response of each agent versus the TMD8 line as judged by caspase 3/7 activation. Activity was assayed at both 8 and 16 hour time-points to gain an appreciation of which agents induced an apoptotic response in a reasonable timeframe from a therapeutic exposure perspective. MIPE was also assayed for single agent viability in a human mesenchymal stem cell (hMSC) line as a surrogate of each library members potential therapeutic index.
The combination plates were then generated by choosing 20 of the best compounds from this single agent screen and plated in the presence of the BTK inhibitor. The first analysis was carried out using 6x6 dose response blocks for each of the 20 compounds. […] In addition to the cell viability assay, the parallel caspase 3/7 activation and viability in hMSC assays were carried out in the 10x10 format.
A total of 500 log growing TMD8 cells are seeded per well in 5 uL of a RPMI with glutamine (or Glutamax), without phenol red plus 5% FBS and 1X Pen/Strep into 1536 -solid white high base tissue culture treated Greiner One Bio Plates (789173-F) using a multidrop combi dispenser and a small sterile cassette. Compounds and controls totaling 23nL per well (negative control DMSO and positive control 9.2 uM Bortezomib-final) are immediately added to the plates using a 1536 head pin tool from Kalypsys. The plates are then covered with stainless steel gasket lids from Kalypsys and incubated for either 16 hours at 37C under 95% relative humidity with 5% CO2. After the desired incubation time, the plates are removed and allowed to reach room temperature before 3 uL of the Caspase Glo reagent (Promega) is added using an Aurora Flying Reagent Dispenser Bioraptor. The plates are then spun at 1000 rpms to remove bubbles and incubated for 15 minutes at room temperature before read on a ViewLux using a luminescent filter with a 10 second exposure. The relative luciferase units are used to calculated percent activity using DMSO as 0% and Bortezomib as 100%.

SMILES strings stand for the structures. Inconclusive results are not listed. Activity calls are given as the source filed them. Unless noted, calls come from the whole dose curve; as a rule, active = well fitted curve in the direction sought with a large enough effect; inconclusive = small, poorly fitted or top-dose-only effect, or another doubt; inactive = no such curve, though single readings can be large; an effect the other way counts as inactive or inconclusive.

`CCOC(=O)C1=C(C)NC(C)=C(C(=O)OCC)C1c1ccccc1C=CC(=O)OC(C)(C)C`: the Potency result in assay [1] is “inactive”.

With `CCC1(Cc2ccc(N)cc2)CCC(=O)NC1=O` (centres undefined), the Potency entry in assay [2], in assay [3] and in assay [6] was “inactive” in each case. Besides, the viability (% of control) in assay [4] was 97.8% [at 92.2 µM]. The viability, percent of control in assay [5] came out at 97.3% [at 92.2 µM].

In the case of `Cc1nnc(C(C)C)n1C1CC2CCC(C1)N2CC[C@H](NC(=O)C1CCC(F)(F)CC1)c1ccccc1` (some centres undefined), the Potency result in assay [2], in assay [3] and in assay [6] was “inactive” in each case. Further, in assay [4], the viability (% of control) was 86.2%. For the same compound, in assay [5], the viability, percent of control is 87.3%.

`CCNC(=O)[C@@H]1CCCN1C(=O)[C@H](CCCN=C(N)N)NC(=O)[C@H](CC(C)C)NC(=O)[C@@H](Cc1c[nH]c2ccccc12)NC(=O)[C@H](Cc1ccc(O)cc1)NC(=O)[C@H](CO)NC(=O)[C@H](Cc1c[nH]c2ccccc12)NC(=O)[C@H](Cc1cnc[nH]1)NC(=O)[C@@H]1CCC(=O)N1`: the Potency in assay [1] was 22.4 µM (active).

Take `CCC1(O)CC2CN(CCc3c([nH]c4ccccc34)[C@@](C(=O)OC)(c3cc4c(cc3OC)N(C=O)[C@H]3[C@](O)(C(=O)OC)[C@H](OC(C)=O)[C@]5(CC)C=CCN6CC[C@]43[C@@H]65)C2)C1` (some centres undefined): the Potency entry in assay [2] and in assay [3] was “inactive” in each case. The viability (% of control) in assay [4] is -0.162%. Besides, in assay [5], the viability, percent of control turned out to be 22.9%.

`COCC(=O)Nc1cc(Sc2ccccc2)ccc1N=C(NC(=O)OC)NC(=O)OC`: the Potency result in assay [1] is “inactive”.

Consider `CC(NC(=O)Cc1cc(F)cc(F)c1)C(=O)NC(C(=O)OC(C)(C)C)c1ccccc1` (centres undefined), for which the Potency result in assay [2], in assay [3] and in assay [6] was “inactive” throughout. In addition, the viability (% of control) in assay [4] is 90.6%. The viability, percent of control in assay [5] was 103%.

For `CCN(CC)CCOc1ccc(-c2nc3cc(Cl)ccc3s2)cc1`, the Potency result in assay [1] was “inactive”.

For `CCCCC/C=C\C/C=C\CCCCCCCC(=O)O`, the Potency entry in assay [1] is “inactive”.
